As usually defined, the inhibition is the relative decrease from the control value, in per cent.

The whole screen tested about 2,500 compounds, of which about 1,100 (44%) were called active. So high a share suggests a set chosen from earlier hits. The list shows a part of the results. Values without a mark were called inactive.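 The calls were made as follows: active = inhibition above 50% at 4 µM in the single-point screen; inactive = inhibition of 50% or less.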

A short description of the experiment: blockers of TNF-a NF-kB luciferase induction – cell-based, HEK293T NF-kB-Luc, luminescence, selectivity assay for NOD1/NOD2 signaling inhibitor project, primary screen (AID 1852). To be noted: TNF-a induced, 14 h, at 4 µM, stronger effect = higher value.
Consider `C/C(=N\NC(=O)c1cc2ccccc2cc1O)c1cc2ccccc2o1`, for which the inhibition was 105% (active).

On to `COc1ccc(-c2cc(C(=O)NCCCN3CCOCC3)on2)cc1OC`, for which the inhibition is 6%.

With `CC(C)n1c(SCC(=O)N2CCCCC2)nc2c1c(=O)n(C)c(=O)n2C`, the inhibition was 40.9%.

For the compound `CC(=O)Nc1nnc(S(=O)(=O)N2CCN(c3ccc(Cl)cc3[N+](=O)[O-])CC2)s1`, the inhibition is -2.9%.

In the case of `COc1cccc(OCc2cc(C(=O)NCc3cnc4ccccn34)no2)c1`, the inhibition is 4.4%.

On to `COc1ccccc1OCc1nnc(SCC(N)=O)n1-c1ccccc1`, for which the inhibition is 0.9%.

`CCN(CC)S(=O)(=O)c1ccc(Oc2ccc(S(=O)(=O)N(CC)CC)cc2)cc1`: the inhibition is 70.1% (active).

Turning to `CC1CCCCN1S(=O)(=O)c1ccc(C(=O)Nc2nnc(-c3ccccc3Cl)o2)cc1` (configuration not stated), the inhibition was 97.2% (active).

For `CCOC(=O)c1cc(-c2ccccc2)sc1NC(=O)c1cc(OC)c(OC)c(OC)c1`, the inhibition was -26.7%.

For the compound `S=C(NNc1ccnc2cc(Cl)ccc12)Nc1ccccc1Cl`, the inhibition is 64.6% (active).

As for `O=[N+]([O-])c1cccc(S(=O)(=O)Nc2nc3ccccc3nc2Nc2cccc(S(=O)(=O)N3CCCCC3)c2)c1`, the inhibition is 97.6% (active).

Take `COc1ccc(-c2csc3ncnc(NCCCO)c23)cc1`: the inhibition is 60.7% (active).

For `CC1CCCCC1NC(=O)/C(C#N)=C/C=C/c1ccccc1[N+](=O)[O-]` (configuration not stated), the inhibition was 47.1%.

With `O=S(=O)(NCC1CCCO1)c1ccc(-c2ccc(S(=O)(=O)NCC3CCCO3)cc2)cc1` (configuration not stated), the inhibition was 34.8%.

In the case of `CC(=O)c1cccc(NC(=O)/C=C/c2ccc([N+](=O)[O-])s2)c1`, the inhibition was 99.5% (active).

For the compound `Cc1ccc(/C=C2/SC(=S)N(c3ccc(S(=O)(=O)Nc4nccs4)cc3)C2=O)cc1`, the inhibition was 21%.

Take `CC(C)(C)c1nc(SCC(=O)Nc2nc3c(s2)CCCC3)c2ccccc2n1`: the inhibition was -17.1%.

Consider `COc1ccc(C)cc1S(=O)(=O)N(CC(=O)Nc1cccc([N+](=O)[O-])c1)c1ccc(C)cc1`, for which the inhibition was 16.5%.

Turning to `COc1ccc(CS(=O)/C(Cl)=C(/Cl)C(=O)Nc2ccc(OC)nc2)cc1` (configuration not stated), the inhibition is 101% (active).

As for `Cc1scc(C(=O)N/N=C/c2ccc([N+](=O)[O-])o2)c1C`, the inhibition is 72% (active).

Turning to `C=CCn1c(O)c(N=NC(=S)Nc2ccc(OC)cc2)c2ccccc21`, the inhibition was 96.3% (active).

Consider `CCCOc1ccc(/C=N/NC(=S)Nc2ccccc2[N+](=O)[O-])c(O)c1`, for which the inhibition is 15.1%.

In the case of `O=C(CSC1=NNC(c2ccccn2)S1)Nc1ccccc1` (configuration not stated), the inhibition is 50.1% (active).

Regarding `Cc1cc(Br)ccc1NC(=O)CNC(=O)Cn1ncc(Cl)c(Cl)c1=O`, the inhibition is 94.4% (active).

With `COc1cc(NC(=O)c2ccccc2NS(=O)(=O)c2ccc(Cl)s2)cc(OC)c1`, the inhibition is 84.9% (active).

For `COc1ccc(C(C(=O)NC2CCCCC2)N(C(=O)CCl)c2ccc(C)cc2)cc1` (configuration not stated), the inhibition was 37%.

Take `CN(c1ccccc1)S(=O)(=O)c1ccc(C(=O)Nc2nnc(-c3ccc(F)cc3)o2)cc1`: the inhibition is 95% (active).

Regarding `Cn1cc(S(=O)(=O)N2CCc3ccccc32)cc1C(=O)Nc1ccc(Cl)cc1`, the inhibition is 24.7%.

Turning to `Cc1ccc(Cl)cc1N1CCN(C(=O)c2cc3c(=O)[nH]c4ccccc4c3n2C)CC1`, the inhibition is 89.7% (active).

For the compound `COc1ccc(-c2n(CC(=O)OC3CC(C)CCC3C(C)C)c3ccccc3[n+]2C)cc1` (configuration not stated), the inhibition was 74.8% (active).

For `O=C(NCc1cc(Br)cc(Br)c1OC(=O)c1ccccc1[N+](=O)[O-])c1ccccc1`, the inhibition was -35.5%.

On to `O=c1c2cc([N+](=O)[O-])ccc2nc(CN2CCN(c3ccccn3)CC2)n1-c1ccccc1F`, for which the inhibition was 2.4%.

For `CCOC(=O)c1sc(NC(=O)c2cc(-c3ccccc3)nc3ccccc23)c(C#N)c1C`, the inhibition was 80.3% (active).

As for `COc1ccc(OC)c(Nc2c3ccccc3nc3ccccc23)c1`, the inhibition is 20.8%.

For `Cc1ccc(C)c(OCC(=O)Nc2nc3ccc([N+](=O)[O-])cc3s2)c1C`, the inhibition was 43.5%.

On to `Cc1ccc(-c2n[nH]c(=O)c3ccccc23)cc1S(=O)(=O)Nc1ccccc1`, for which the inhibition is 14.6%.

Turning to `CCn1c(=O)cc(SCC(=O)Nc2ccc(C)cn2)c2ccccc21`, the inhibition is 35.4%.

On to `COc1ccc(CCNc2oc(COc3ccc(Br)cc3)nc2C#N)cc1OC`, for which the inhibition is 24.5%.

Turning to `O=C(COc1ccc(Cl)cc1)Nc1nc(-c2ccc(S(=O)(=O)N3CCOCC3)cc2)cs1`, the inhibition was 26.4%.

`C/C(=N\NC(=O)c1ccccc1Cl)c1ccccn1`: the inhibition was 97.3% (active).

With `Cc1ccc(-c2onc3ccc(C(=O)/C=C/N(C)C)cc23)cc1`, the inhibition is 14.5%.

For the compound `Cc1ccc(Cc2cnc(N3C(=N)SC(C)C3=O)s2)cc1` (configuration not stated), the inhibition is 103% (active).

Take `Cn1c(/C=C/c2ccc(Cl)cc2Cl)c([N+](=O)[O-])c(=O)n(C)c1=O`: the inhibition is 71.4% (active).

In the case of `CC(=O)Cn1ncc(Br)c(Br)c1=O`, the inhibition was 95% (active).

Consider `COc1ccccc1CNS(=O)(=O)c1ccc2c(c1)N(C(C)=O)CC(C)S2` (configuration not stated), for which the inhibition is 35.3%.

For `CC(=O)c1ccc(Sc2nnnn2-c2ccccc2)c([N+](=O)[O-])c1`, the inhibition is 61.3% (active).

For `O=C(N/N=C/c1ccc([N+](=O)[O-])o1)c1cc2ccccc2o1`, the inhibition is 52.9% (active).

As to `CCOC(=O)c1sc(NC(=O)c2cc(-c3ccccc3C)nc3ccccc23)c(C#N)c1C`, the inhibition is 92.5% (active).

Turning to `O=c1c2cc(Cl)ccc2nc(-c2ccc(Cl)c(Cl)c2)n1O`, the inhibition was 74.1% (active).

In the case of `Cc1noc(C)c1CSc1nc2ccccc2nc1NS(=O)(=O)c1ccc(Cl)cc1`, the inhibition is 102% (active).

On to `O=C(Nc1ccc(Br)cc1)c1ccc(F)c(S(=O)(=O)N2CCN(c3ccccn3)CC2)c1`, for which the inhibition is 36.8%.

Turning to `Cc1sc(NC(=O)CSc2ncn(-c3ccccc3)n2)nc1-c1ccccc1`, the inhibition was 33.1%.

For `O=S(=O)(Nc1nc(-c2sccc2Cl)cs1)c1cc(Cl)ccc1Cl`, the inhibition was 34.1%.

As to `O=C(N/N=C/c1ccc([N+](=O)[O-])s1)c1ccncc1`, the inhibition is 45.8%.

As to `O=C1CSC(c2cccnc2)N1CCc1ccccn1` (configuration not stated), the inhibition is 0.7%.

As for `C#CC(C)(C)NC(=O)CSc1nc2c(c(=O)n(C)c(=O)n2C)n1CCCC`, the inhibition is 24.1%.

As for `Cc1ccc2c(C)ccc(O)c2n1`, the inhibition was -70.6%.

In the case of `Clc1ccccc1C1=Nn2c(nnc2-c2ccncc2)SC1`, the inhibition is 84.4% (active).

Regarding `COc1cc(Br)cc(/C=C/c2ccc3cccc(O)c3n2)c1O`, the inhibition was 0.4%.

For `O=S(=O)(Nc1cccc2cccnc12)c1ccccc1`, the inhibition is -4%.

For `COc1cc(C2CC(c3cccs3)=NN2C(=O)CCl)ccc1OC(F)F` (configuration not stated), the inhibition is 40.7%.

As to `O=C(Nc1cccc(S(=O)(=O)N2CCCCC2)c1)c1ccccc1NS(=O)(=O)c1ccc(F)cc1`, the inhibition was 87% (active).
